Screening results from PubChem BioAssay.
An excerpt weighted towards active compounds, which were near 2% of everything screened.
CHRM4 agonist = human M4 muscarinic receptor agonists, primary screen, CHO-K1 cells, Fluo-8 calcium fluorescence; activation, % at 3 µM; CHO-K1 hM4/Gqi5; vehicle 0%, full acetylcholine response 100%; 0.14% of 360,000 active; Muscarinic acetylcholine receptor M4 (Homo sapiens), P08173;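 active = activation above the run mean over all test wells plus 3 SD, cut at about 32% in these data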;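 also: peak over basal fluorescence ratio per well then scaled between controls; 0% = DMSO wells and 100% = acetylcholine at EC100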
Target sequence (P08173 whole entry, looked up): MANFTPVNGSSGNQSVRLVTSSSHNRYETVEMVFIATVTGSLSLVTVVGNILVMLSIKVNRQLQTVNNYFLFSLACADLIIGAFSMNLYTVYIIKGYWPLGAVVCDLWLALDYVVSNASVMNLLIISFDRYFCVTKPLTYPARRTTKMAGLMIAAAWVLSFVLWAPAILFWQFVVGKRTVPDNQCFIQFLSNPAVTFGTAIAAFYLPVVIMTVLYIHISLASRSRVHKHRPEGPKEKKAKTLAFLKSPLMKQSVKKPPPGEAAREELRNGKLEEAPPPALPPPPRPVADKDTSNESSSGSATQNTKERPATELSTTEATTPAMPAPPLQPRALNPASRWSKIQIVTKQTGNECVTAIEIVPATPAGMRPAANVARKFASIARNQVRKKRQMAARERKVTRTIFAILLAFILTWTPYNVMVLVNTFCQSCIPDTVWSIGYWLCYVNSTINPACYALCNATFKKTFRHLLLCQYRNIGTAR
CHO-K1 Ca ag = counter-screen for M1 agonists: effect in parental CHO-K1 cells | 0.48% of 360,000 active | Fluo-8 calcium fluorescence; scaled to maximal ATP response, vehicle zero | activation, % at 3 µM | AID 602248, 2012; in the data active = activation above about 15%;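 also: untransfected CHO-K1 host cells lacking M1 receptor as counterscreen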
CHRM4 PAM = human M4 muscarinic receptor positive allosteric modulators, primary screen, CHO-K1 cells, Fluo-8 calcium fluorescence. CHO-K1 hM4/Gqi5, ACh EC20; 0% = ACh EC20, 100% = maximal ACh. activation, % at 3 µM. 0.4% of 360,000 active. AID 624126, 2012;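 active = activation above its plate's cutoff, the mean activation of sample wells plus 3 SD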
CHO-K1 Ca PAM = nonselective calcium activators in parental CHO-K1 cells, primary screen, counter-screen for M1 PAM project, cell-based, Fluo-8 calcium fluorescence, full deck, 1536-well. activation, % at 3 µM. 0.02% of 360,000 active. ATP EC20; 0% at ATP EC20, 100% at ATP max;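 active = activation above the run cutoff, the mean activation of all test compounds plus 3 SD, cut at about 40% in these data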;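 also: peak over basal fluorescence ratio in a 140 s read after ATP addition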
CHO-K1 Ca antag = counter-screen for M1 antagonists: effect in parental CHO-K1 cells; inhibition, % at 3 µM; AID 602250; ATP-induced calcium, Fluo-8 fluorescence; 0.6% of 360,000 active;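 active = inhibition above a per-plate cutoff, the plate's mean sample inhibition plus 3 SD, cut at about 24% in these data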;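 also: 0% = DMSO plus EC80 ATP and 100% = DMSO alone without ATP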
M4 antag = human M4 muscarinic receptor antagonists, primary screen, CHO cells, Fluo-8 calcium fluorescence; AID 624125, 2012; 0.73% of 360,000 active; Muscarinic acetylcholine receptor M4 (Homo sapiens), P08173; CHO-hM4 cells, ACh EC80; inhibition, % at 3 µM;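 active = inhibition above its plate's cutoff, the mean inhibition of sample wells plus 3 SD, cut at about 27% in these data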;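 also: 0% = acetylcholine EC80 with DMSO and 100% = DMSO without agonist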
* marks the source's active call; other numbers are inactive results.

For CC(=O)c1cc(C(=O)Nc2ccccc2C(=O)O)oc1C the results were CHRM4 agonist 0, CHO-K1 Ca ag 0, CHRM4 PAM 32*, CHO-K1 Ca PAM 22, CHO-K1 Ca antag -21 and M4 antag -2.
Screening COc1ccc(S(=O)(=O)N(C)c2ccc(C(=O)N3CCC(C(N)=O)CC3)cc2)cc1OC returned CHRM4 agonist -1, CHO-K1 Ca ag -1, CHRM4 PAM -8, CHO-K1 Ca PAM -11, CHO-K1 Ca antag 25* and M4 antag 8.
Screening O=C(Nc1ccc(S(=O)(=O)N2CCCCC2)cc1)c1ccccc1Cl returned CHRM4 agonist 3, CHO-K1 Ca ag 2, CHRM4 PAM -6, CHO-K1 Ca PAM 21, CHO-K1 Ca antag -10 and M4 antag 5.
`CCOC(=O)c1sc(NC(=O)Cn2nnc3sc4c(c3c2=O)CCC(C(C)(C)C)C4)nc1C` (stereo not drawn) gave CHRM4 agonist 0, CHO-K1 Ca ag -1, CHRM4 PAM 5, CHO-K1 Ca PAM -12, CHO-K1 Ca antag 26* and M4 antag -22.
Screening O=C(/C=C/c1ccc2c(c1)OCCO2)N1CCN(c2ccc(F)cc2)CC1 returned CHRM4 agonist 0, CHO-K1 Ca ag 0, CHRM4 PAM 2, CHO-K1 Ca PAM -8, CHO-K1 Ca antag -6 and M4 antag 5.
Screening CCOCCCNS(=O)(=O)c1ccc(NC(=O)c2ccc(OC)c([N+](=O)[O-])c2)cc1 returned CHRM4 agonist 1, CHO-K1 Ca ag 1, CHRM4 PAM 5, CHO-K1 Ca PAM 14, CHO-K1 Ca antag -1 and M4 antag -12.
Screening COc1ccc(NC(=O)c2cc(C3CCCCN3S(=O)(=O)c3ccccc3)on2)c(C)c1 (stereo not drawn) returned CHRM4 agonist 4, CHO-K1 Ca ag 0, CHRM4 PAM -7, CHO-K1 Ca PAM -7, CHO-K1 Ca antag -1 and M4 antag 23.
For CNC(=O)Nc1ccc2snnc2c1 the results were CHRM4 agonist 0, CHO-K1 Ca ag 0, CHRM4 PAM -4, CHO-K1 Ca PAM -7, CHO-K1 Ca antag 26* and M4 antag 12.
COc1ccc(C(=O)C2CCCN(S(=O)(=O)c3ccc(C(C)=O)cc3)C2)c(C)c1 (stereo not drawn) was read as CHRM4 agonist 22, CHO-K1 Ca ag 16*, CHRM4 PAM -14, CHO-K1 Ca PAM -9, CHO-K1 Ca antag 11 and M4 antag 10.
`CCn1c(SCC(=O)NCCc2ccc(F)cc2)nnc1-c1cccs1` gave CHRM4 agonist 0, CHO-K1 Ca ag 0, CHRM4 PAM -8, CHO-K1 Ca PAM -7, CHO-K1 Ca antag 26* and M4 antag 20.
CN1CCC(Oc2ccccc2Sc2ccccc2)CC1 was read as CHRM4 agonist 10, CHO-K1 Ca ag 4, CHRM4 PAM -43, CHO-K1 Ca PAM 3, CHO-K1 Ca antag 6 and M4 antag 74*.
For COc1ccc(NS(=O)(=O)c2cc(NC(=O)C(CC(C)C)NC(N)=O)ccc2N2CCOCC2)cc1 (stereo not drawn) the results were CHRM4 agonist 3, CHO-K1 Ca ag 1, CHRM4 PAM 7, CHO-K1 Ca PAM -6, CHO-K1 Ca antag -11 and M4 antag -15.
O=C(O)Cc1sc(N/N=C\c2ccncc2)nc1-c1ccccc1 was read as CHRM4 agonist 11, CHO-K1 Ca ag 11, CHRM4 PAM -22, CHO-K1 Ca PAM 6, CHO-K1 Ca antag -2 and M4 antag 5.
N#C/C(=N\Nc1cccc(C(F)(F)F)c1)C(=O)c1csc(-c2cccnc2)n1 was read as CHRM4 agonist 11, CHO-K1 Ca ag 10, CHRM4 PAM -14, CHO-K1 Ca PAM -1, CHO-K1 Ca antag 24* and M4 antag -11.
O=C1N2CCCc3cccc(c32)C12Nc1ccccc1S2 (stereo not drawn) was read as CHRM4 agonist 1, CHO-K1 Ca ag -1, CHRM4 PAM 9, CHO-K1 Ca PAM -9, CHO-K1 Ca antag 2 and M4 antag 7.
For CCOC(=O)N1CCC(N(CCN(C)C)C(=S)Nc2cccc(C)c2)CC1 the results were CHRM4 agonist 1, CHO-K1 Ca ag 0, CHRM4 PAM -1, CHO-K1 Ca PAM 5, CHO-K1 Ca antag -2 and M4 antag -2.
For CCCCCc1ccc(OCCCC[n+]2ccc(C)cc2)c(CCCCC)c1 the results were CHRM4 agonist 11, CHO-K1 Ca ag 0, CHRM4 PAM -24, CHO-K1 Ca PAM 5, CHO-K1 Ca antag -3 and M4 antag 48*.
O=C(NC(NC(=S)Nc1ccccc1)C(Cl)(Cl)Cl)c1cccc(Cl)c1 (stereo not drawn) was read as CHRM4 agonist 13, CHO-K1 Ca ag 14, CHRM4 PAM -5, CHO-K1 Ca PAM -10, CHO-K1 Ca antag 32* and M4 antag 9.
Screening O=S(=O)(c1ccc(NC(=S)Nc2ccc3c(c2)OCO3)cc1)N1CCOCC1 returned CHRM4 agonist 0, CHO-K1 Ca ag 2, CHRM4 PAM 0, CHO-K1 Ca PAM 22, CHO-K1 Ca antag -2 and M4 antag 3.
Screening CCOc1ccc(NS(=O)(=O)c2ccc(C(=O)NCc3ccccn3)cc2)cc1 returned CHRM4 agonist 22, CHO-K1 Ca ag 21*, CHRM4 PAM -9, CHO-K1 Ca PAM -8, CHO-K1 Ca antag 1 and M4 antag -2.
CC1CCN(CCNC(=O)c2ccc3c(=O)n(Cc4ccc(Cl)cc4)c(=S)[nH]c3c2)CC1 was read as CHRM4 agonist 59*, CHO-K1 Ca ag 4, CHRM4 PAM -22, CHO-K1 Ca PAM -7, CHO-K1 Ca antag 5 and M4 antag 29*.
`CCCCC(CC)CO` (stereo not drawn) gave CHRM4 agonist 1, CHO-K1 Ca ag 0, CHRM4 PAM 14, CHO-K1 Ca PAM 24, CHO-K1 Ca antag -9 and M4 antag -13.
`Cc1cc(C)n(C(=O)Cn2nc(C)c(Cl)c2C)n1` gave CHRM4 agonist 0, CHO-K1 Ca ag 0, CHRM4 PAM 3, CHO-K1 Ca PAM -10, CHO-K1 Ca antag -4 and M4 antag -1.
For O=C(CNc1cccc(S(=O)(=O)N2CCCC2)c1)Nc1cccc(Br)c1 the results were CHRM4 agonist 16, CHO-K1 Ca ag 19*, CHRM4 PAM 1, CHO-K1 Ca PAM -16, CHO-K1 Ca antag 5 and M4 antag -1.
For O=C(NN/C(=N/S(=O)(=O)c1ccc(Cl)cc1)c1ccccc1)c1ccc(O)cc1 the results were CHRM4 agonist 1, CHO-K1 Ca ag 0, CHRM4 PAM 3, CHO-K1 Ca PAM 4, CHO-K1 Ca antag 2 and M4 antag 3.
For O=C(OCCN1CCCCC1)c1cccc(F)c1 the results were CHRM4 agonist 1, CHO-K1 Ca ag 1, CHRM4 PAM 0, CHO-K1 Ca PAM 14, CHO-K1 Ca antag -14 and M4 antag -16.
